PubChem BioAssay AID1259240 (Keith Lab, Institute of Cancer Science, University of …, 2017)
Activity calls are given as the source filed them. No stated cut-off is given here; in the data, active means fold change mostly below about -2 (no sharp cut-off); inactive means mostly above about -1.8.

test: modulation of TERT promoter-driven luciferase – cell-based, luciferase reporter, human, primary screen (AID 1259240); settings: A2780 TERT promoter luciferase reporter, 16 h; at 20 µM, fold versus average of vehicle-only wells

Fold change, active:
CC(C)Oc1cc(O)c2c(=O)c(-c3ccc(O)cc3)coc2c1 -6.88

Fold change, inactive:
Cc1ccc2c(C)nc(NC3=NCN(CC4CCCO4)CN3)nc2c1 (stereo unspecified) -1.73, CN(C(=O)c1ccc2c(=O)n3c(nc2c1)CCCCC3)c1ccc(F)cc1 -1.12, CNC(=O)c1ccc(-c2nn(C)c(=O)c3ccccc23)cc1 -1.06, CN1CCc2c(sc3c2C(=O)NC(c2cccc(Cl)c2Cl)N3)C1 (stereo unspecified) -1.43, CC1CC(C)CN(C(=O)C2CCC(CNS(=O)(=O)c3cccc4nsnc34)CC2)C1 (stereo unspecified) -1.1, COC(=O)c1ccc(C2Oc3c(OC)cccc3C3CC(c4cccs4)=NN32)cc1 (stereo unspecified) -1.08, Nc1nc(SCC(=O)c2ccc(O)cc2O)n[nH]1 -1.59, COc1ccc(-c2cc(N)n(S(=O)(=O)c3ccc([N+](=O)[O-])cc3)n2)cc1OC 1.17, CCCOc1ccc(Cc2nn3c(=O)/c(=C\c4cccc(OC(C)=O)c4)sc3nc2=O)cc1 -1.43, COc1ccc(-c2nc3s/c(=C\c4ccccc4)c(=O)n3n2)cc1OC 1.68

outcome, inactive:
Cc1ccc(C2C3=C(CC(C)(C)CC3=O)Nc3ncnn32)cc1 (stereo unspecified), Cc1ccc(NC(=O)CSc2nc3c(c(=O)[nH]2)CCC3)cc1F, Cn1c(SCC(=O)N2CCOCC2)nnc1-c1c[nH]c2ccccc12, O=c1[nH]cnc2c1c(-c1ccccc1)cn2-c1ccc(F)cc1, CCOc1ccc(-n2c(O)c(C3=c4cc(Br)ccc4=NC3=O)[nH]c2=S)cc1
